# Measured values published in ChEMBL document CHEMBL3988442, “University of Dundee, Small-Polar-MMV Screening Library” (2021).
# Hit rate of the full screen: of about 48,000 compounds, about 13,000 (27%) showed an effect of 50% or more. The list shows a part of the results.
# Test system: Wolbachia pipientis
# Experiment: Anti-Wolbachia Cell-Based Screen
# Format: functional
# Parameters: scale not given: in the data most compounds retested in dose-response had high values
# Conditions: 5 µM
row,SMILES,Percent Effect [%]
1,CN[C@@H](C)C(=O)N(Cc1cccc(C)c1)Cc1ccccc1OC,4.64
2,CCCC(=O)NCCc1nc(N(C)C)ncc1-c1ccncc1,150.4
3,Cc1nc2cc(=O)[nH]n2c(C)c1CC(=O)Nc1cnn(C(C)(C)C)c1,-8.028
4,Cc1ccc(OCCC(=O)N(C)CC(=O)Nc2cc(C)on2)c(C)c1,1.593
5,O=C(CCc1nc(Cl)n[nH]1)N1C[C@H](CO)C[C@H](CN2CCCC2)C1,-2.773
6,CSCC(C)(O)CNc1cccc(F)c1C#N (stereo unspecified),-5.996
7,O=C(O)C(F)(F)F.O=C(c1ccco1)N1C[C@H]2CCCN(CC3CCOCC3)[C@H]2C1,-19.49
8,Cc1ccoc1C(=O)N1CCCc2c(c(=O)n(C)n2C)C1,-8.814
9,CC(C)c1cc(C(=O)N(Cc2ccncc2)CC2CCCO2)no1 (stereo unspecified),4.129
10,CNC(=O)c1cc(NC(=O)Nc2cnn(CC(C)C)c2)ccc1F,106.8
11,Cc1nccn1CCC1CCCCN1Cc1ccncc1 (stereo unspecified),6.487
12,COCC(=O)N[C@H]1C[C@@H](Cc2cc(CN3CCOCC3)on2)C1(C)C,-1.513
13,Cc1[nH]c2ccccc2c1-c1ccnc(N[C@@H](CO)C(C)C)n1,99.82
14,O=C(c1ccc(Cl)cc1)N1CC2(CCNC2)OCc2ccccc21 (stereo unspecified),113.7
15,Cc1cccc(=O)n1CCCNc1ncnc2c1CCNCC2,-13.78
16,COC(=O)C(C)(C)NC(=O)C1CC(=O)N(CC2CC2)C1 (stereo unspecified),110.1
17,CCc1csc(CNc2cc(C)nc(-c3cccnc3)n2)n1,113.3
18,O=C(CC1CCCO1)NCCCC(=O)Nc1ccc(Cl)cc1 (stereo unspecified),117.3
19,O=C(O)C(F)(F)F.O=C(c1cnccn1)N1CCOC2(CCCN(c3ncccc3F)C2)C1 (stereo unspecified),105
20,CN1C(=O)CCCC12CCCN(C(=O)c1ccc3c(c1)OCO3)C2 (stereo unspecified),103.5
21,O=C(NS(=O)(=O)c1cccc(C(F)(F)F)c1)c1cscn1,5.239
22,Cc1ccc(O)c(C(=O)N2CCC(CN3CCCCCC3)CC2)c1,5.424

row,SMILES,Percent Effect [%]
1,O=C(CCn1cncn1)N1C[C@H]2CC[C@@H]1CN(Cc1cccnc1)C2,2.407
2,CC(CN1CCOCC1)N(Cc1ccccc1)Cc1ccncc1 (stereo unspecified),4.516
3,COc1ccc2[nH]cc(C(=O)N3C[C@@H](O)[C@H](N4CCOCC4)C3)c2c1,129.4
4,O=C1NC2(Nc3ncccc31)C(=O)Nc1c2ccc(Cl)c1F (stereo unspecified),-11.72
5,CNS(=O)(=O)CC(=O)N(Cc1ccccc1)c1ccc(C)cc1,-6.093
6,Cc1cc(CC(C)Nc2ncnc3cccc(F)c23)[nH]n1 (stereo unspecified),-16.45
7,NC(=O)C1CCCN1Cc1ccccc1NC(=O)Cc1cccc(F)c1 (stereo unspecified),-5.666
8,CCOCC1CN(C(=O)c2cccn2C)Cc2cnn(CC3CC3)c21.O=C(O)C(F)(F)F (stereo unspecified),-14.68
9,Cc1cccnc1CN1CCC(c2nnc(Cn3cccn3)n2C)CC1,7.8
10,C1CCC(c2nc3c(c(N4CCN5CCCC5C4)n2)CCNCC3)C1 (stereo unspecified),-7.963
11,CCC1CN(C(=O)c2cnc(-c3ccccc3)s2)CCO1 (stereo unspecified),-14.04
12,Cc1c(Cl)c(C(=O)N2CC[C@H](N3CCOCC3)[C@H](CCCO)C2)nn1C,-7.195
13,CC(O)CN(CC(=O)NC(=O)NCC(F)(F)F)c1ccccc1 (stereo unspecified),-9.09
14,COc1ccccc1CN1C[C@@H]2CN(Cc3cccnc3)CCO[C@@H]2C1.O=C(O)C(F)(F)F.O=C(O)C(F)(F)F.O=C(O)C(F)(F)F,-7.53
15,Cc1nn(C)cc1CN1CCc2nc(-c3cccnc3)nc(O)c2C1,87.93
16,c1cnc2c(-c3nccn3C[C@@H]3CCCN4CCCC[C@H]34)cccc2c1,5.22
17,CC(C)NC(=O)NCc1ccc(C(=O)NC(C)Cn2cccn2)cc1 (stereo unspecified),146.4
18,CC(Cn1ccnc1)NC1CCN(Cc2cccc(O)c2)CC1 (stereo unspecified),-6.042
19,O=C(c1ccccc1)N1CC(C(=O)N2CCOCC2)C2(CCOCC2)C1 (stereo unspecified),-41.49
20,Cc1nc(CC(=O)N2CCC(c3ccn4nccc4n3)CC2)cs1,100.2
21,CS(=O)(=O)NCc1ncn2c1CN(C(=O)CC1CCCC1)CCC2,-15.27
22,Cc1ccc(F)cc1-n1c(COC(C)C)n[nH]c1=O,6.19

row,SMILES,Percent Effect [%]
1,COc1cccc(Cn2c(C3CCNCC3)cc3cccnc32)c1.Cl,140.1
2,CS(=O)(=O)CCCNC1(c2cccc(Cl)c2)CCCC1,-3.433
3,CN(C)CCn1c2c(ccc1=O)CC(NC(=O)c1ccsc1)CC2.O=C(O)C(F)(F)F (stereo unspecified),112.1
4,COCCS(=O)(=O)NCC(C)c1cccc(C)c1 (stereo unspecified),-6.365
5,Cc1nc(C)n(CC2CCCN(c3ccc(C#N)cn3)C2)n1 (stereo unspecified),123
6,Cc1nc(O)cc(C2CCCN(C(=O)CN(C)c3ccccc3)C2)n1 (stereo unspecified),1.624
7,CCC(=O)NCc1ccccc1Cn1ccnc1,2.122
8,COc1ccc(CNC2CCc3ncnn3C2)cc1OCCCC#N (stereo unspecified),100.9
9,O=C1C(Sc2nc(=O)ccn2C2CC2)CCN1c1ccccc1 (stereo unspecified),-7.516
10,CCc1cnc(NCc2nc(COC)no2)nc1,3.706
11,Cc1c(NC(C)C(C)C)cccc1C(=O)NCc1ccnn1C (stereo unspecified),9.043
12,O=C1[C@H]2CC[C@H](CN(C3CSCCSC3)C2)N1Cc1cscn1,1.539
13,CCN1CCC(CC(=O)NC[C@H]2CCc3ccccc3O2)CC1,15.83
14,CCC[C@H]1CN(Cc2cc(C)no2)C[C@@H]1NC(=O)C1(COC)CCC1,-6.466
15,CCCC1(CO)CCCN(Cc2nccs2)C1 (stereo unspecified),-16.5
16,Cc1nnc(N2C[C@H]3OCC[C@H]3[C@H](C(=O)NCC3CC3)C2)s1.O=C(O)C(F)(F)F,-6.656
17,CC(=O)NCC(=O)N1CCc2c(CN(C)C)nn(C(C)C)c2C1,-2.95
18,CCN(C)C(=O)c1ccnn1-c1ccc2ccccn12,-2.565
19,Cc1nsc(NCCNS(=O)(=O)c2cccc(Cl)c2)n1,1.185
20,Cc1nnc(NC(=O)CN2CCCC(c3ccn[nH]3)C2)s1 (stereo unspecified),8.304
21,Clc1ccc(CN(CCN2CCOCC2)Cc2cccnc2)cc1Cl,180.4
22,Cc1nc(C)c(CCNC(Cc2ccncc2)C(F)(F)F)s1 (stereo unspecified),2.095
